Lassa entry inh – blocks Lassa virus binding to or entry into cells | hit rate 1.2% among 300,000 | Lassa virus pseudotype entry inhibition, cell reporter | Potency, µM (titrated, usually from 37.9 µM), most hits filed as inhibitors | AID 540256; calls by dose curve; tested in HEK293 cells; also: nearly all actives have a fitted effect of over 50% in size
HCMV inh – blocks human cytomegalovirus replication | activity change, negative = inhibition, % at 57.5 µM | HFF cells, HCMV-luciferase reporter, 72 h; active compounds read low | hit rate 4.5% among 410,000; in the data active = activity change below about -60%; inconclusive = no clear call, values can overlap the other calls; inactive = above about -39%
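Steps: HFFs plated, 16 h 37C; compounds added; HCMV-luciferase added to MOI 1 PFU/cell; 72 h 37C; OneGlo reagent, 5 min room temperature; luminescence read, normalized to controls.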
MARV entry inh – Marburg virus entry inhibition | Marburg virus pseudotyped entry inhibition, cell reporter | Potency, µM (doses to about 37.8 µM), usual class: inhibitors | hit rate 1.8% among 300,000; calls by dose curve; tested in HEK293 cells
VACV Venus inh – inhibitors of vaccinia virus (Venus reporter); Vaccinia virus Venus reporter expression, fluorescence; Potency, µM (series often up to 36.5 µM), most hits filed as inhibitors; hit rate 0.46% among 330,000; calls by dose curve; tested in A549 cells; also: nearly all actives have a fitted effect of over 30% in size
Vaccinia mCherry – inhibitors of vaccinia virus infection (mCherry reporter signal) | Vaccinia virus mCherry reporter infection, fluorescence | Potency, µM (highest dose often 36.5 µM), hits mostly inhibitors | hit rate 0.63% among 310,000; calls by dose curve; tested in A549 cells; also: nearly all actives have a fitted effect of over 35% in size
FMDV antiviral – antivirals against foot and mouth disease virus. hit rate 1.2% among 410,000. Potency, µM (series often up to 57.9 µM), usual class: inhibitors. FMDV antiviral cell-based qHTS; calls by dose curve; tested in HEK293T cells; also: read-out not given here; nearly all actives have a fitted effect of over 45% in size
A number is an active result; - = inactive; ? = inconclusive; . = not tested or not shown; + = active, no number; ! = not confirmed by another sample; [ ] = another dose, or the depositor's remark. Compounds with a hit are over-represented: about 6.5% of the library has one in this group of screens.

SMILES	Lassa entry inh	HCMV inh	MARV entry inh	VACV Venus inh	Vaccinia mCherry	FMDV antiviral
O=C(Nc1cccc([N+](=O)[O-])c1)c1ccc2ccccc2c1O	?	-80	?	?	10µM	-
COC(=O)[C@]12CCCCC=C1N(Cc1cccc3ccccc13)C(=O)[C@H](CC(=O)NCc1ccc(OC)c(OC)c1)C2	.	-86	.	-	?	14µM
CS(=O)(=O)N(Cc1ccccc1)c1ccc(C(=O)Nc2ccc(C(N)=O)cc2)cc1	.	-	.	.	.	-
O=C(COc1ccccc1)NC(=S)Nc1cccc(NC(=O)c2ccccc2Cl)c1	-	-64	-	-	-	-
Cc1cccc(C)c1NC(=O)CCCSc1nnc(-c2ccc(F)cc2)n1-c1ccccc1	?	-69	?	?	-	?
O=C(CCN1C(=O)C2CCCCC2C1=O)Nc1nc2ccc(F)cc2s1 (centres undefined)	11µM	-	?	-	-	-
COc1ccc(CN2CC[C@H]3C=CC[C@@H](C(=O)N4CCN(c5ccccc5)CC4)[C@H]3C2=O)cc1OC	.	.	.	-	-	.
COC(=O)c1ccc(O)cc1	-	-	-	-	-	-
CC1CCCCC1NC(=O)CN1C(=O)NC(Cc2ccccc2)(Cc2ccccc2)C1=O (centres undefined)	-	-	-	-	-	-
Cc1ccc2nc(-c3ccncc3)c(NC3CCCC3)n2c1	.	-65	.	.	.	-
Cc1c(Cl)cccc1-n1ncc(C(=O)Nc2ccc3c(c2)OCCO3)c1C1CCN(C(=O)OC(C)(C)C)CC1	?	-82	.	-	-	-
O=C(NCC1CC1)[C@@H]1C[C@H]1[C@@H](NP(=O)(c1ccccc1)c1ccccc1)c1ccccc1	?	-	-	-	-	-
COc1ccc(-n2ncc(C(=O)Nc3ccc4c(c3)OCCO4)c2C2CCN(C(=O)OC(C)(C)C)CC2)cc1	?	+	.	-	-	-
Cc1ccc(NC(=O)O/N=C/c2c(C)nn(C(C)(C)C)c2C)cc1Cl	?	-86	?	-	-	0.013µM
O=C(CCc1nc(-c2ccccc2F)no1)Nc1cccc(C(F)(F)F)c1	-	-	-	-	-	-
COc1ccc(C=C(C#N)C(=O)c2ccccc2)cc1	.	-	.	-	-	-
CC(=O)c1cc(-c2ccccc2)n(CC(=O)NC2CCCCCC2)c1C	-	+	.	-	-	-
COc1ccc(-c2nnc(SCC(=O)Nc3ccc(C)c(C)c3)s2)cc1	-	-	.	-	-	-
CCC(C)NC(=O)C1CCN(S(=O)(=O)c2cc([N+](=O)[O-])ccc2Cl)CC1 (centres undefined)	.	?	.	.	.	-
COc1ccc(-c2[nH]ncc2-c2ccc(Cl)cc2)c(O)c1	-	-65	-	?	.	?
Cc1cc(Nc2cccc(C(F)(F)F)c2)nc2ccc(NC(=O)Cc3ccc(Cl)cc3)cc12	-	-103	.	?	-	?
COC(=O)C1=C(c2cccc(C#N)c2)C[C@@H]2CC[C@H]1N2C(=O)NCc1cc(C)oc1C(F)(F)F	.	-71	.	-	-	-
CC(=O)c1cc(-c2ccccc2)n(CC(=O)Nc2ccc(C)cc2C)c1C	-	+	.	-	-	-
CC(C)NC(=S)N/N=C/c1ccc(N2CCOCC2)cc1	.	-	.	.	.	-
CC1CCC(NC(=O)c2ccc3c(c2)OCO3)CC1 (centres undefined)	3.5µM	-	?	-	-	-
SMILES	Lassa entry inh	HCMV inh	MARV entry inh	VACV Venus inh	Vaccinia mCherry	FMDV antiviral
CNc1ccc(/C=C/c2ccccc2)cc1	.	.	.	-	-	.
Fc1ccc(NC(=S)NCCc2ccccc2)c(F)c1F	-	-74	-	-	-	.
COCCNC(=O)CCCn1c(SCC(=O)c2ccc(F)cc2)nc2c(sc3ccccc32)c1=O	-	-	-	-	-	-
Cc1ccccc1NC(=O)CN1C(=O)N/C(=C/c2cccn2-c2cccc(C(=O)O)c2)C1=O	.	.	-	.	.	.
O=C(Cn1c(=O)oc2ccccc21)Nc1nc(-c2ccc(Br)cc2)cs1	?	-61	?	-	-	-
Cn1nnnc1SCc1nnc(-c2ccccc2Br)o1	-	-	?	-	.	-
Cc1ccc2ccc3cc(C(=O)Nc4ccc(C)c(F)c4)nc3c2[nH]1	?	-76	.	-	-	-
O=C(Nc1cccc(Cl)c1Cl)C1CC(=O)N(c2ccc(Br)cc2)C1 (centres undefined)	-	-92	?	?	-	?
CCn1cc(C(=O)NCCN(C)C)c(=O)c2cc(F)c(N3CCN(C)CC3)cc21	-	-	11µM	-	-	-
Brc1ccc(CN2CCCc3nc(-c4ccccc4)ccc32)cc1	.	-80.7	.	.	.	.
CCn1c(C)c(C(C)=O)c(N2CCN(C(c3ccccc3)c3ccccc3)CC2)nc1=S	?	-	?	-	-	32µM
CN1C2CCC1CC(OC(c1ccccc1)c1ccccc1N)C2 (centres undefined)	?	-	17.8µM	-	-	-
CN(c1ccccc1)S(=O)(=O)c1ccc(NC(=S)NC(=O)c2ccccc2)cc1	?	-	-	-	.	-
NCC(O)C1CCCCCCC1 (centres undefined)	-	.	7.1µM!	.	.	.
C[C@@H]1[C@H](c2ccccc2)OCCS(=O)(=O)N1Cc1cccc(Cl)c1	.	.	.	-	-	.
COC(=O)C1=C(c2ccc3ccccc3c2)C[C@@H]2CC[C@H]1N2C	.	-	.	-	-	-
COc1cc2nc(CCNCc3ccccc3)nc(NC3CCN(C)CC3)c2cc1OC	.	.	.	-	-	.
COc1ccc(S(=O)(=O)N2CCCC2)cc1OC	-	-	-	-	-	-
CCOc1ccc(-c2cc(CCCC(=O)NCCc3cc(OC)c(OC)c(OC)c3)no2)cc1	?	?	?	-	-	?
CCN(CC)c1ccc(NC(=S)NC(=O)Cc2ccccc2)cc1	?	-	-	-	-	-
O=C(Nc1nc2cc3c(cc2s1)OCCO3)C1CCCCC1	10µM	-	?	-	?	?
C[C@@H](C(=O)OC1C[C@H]2CC[C@@H](C1)N2C)c1ccc(Br)cc1 (some centres undefined)	.	.	.	.	.	-
CCCCN(CCCC)C(=O)c1cn(CC)c2cc(N3CCN(C)CC3)c(F)cc2c1=O	-	-66	?	-	-	-
CC(NC(=O)CN1C(=O)NC(Cc2ccccc2)(Cc2ccccc2)C1=O)C12CC3CC(CC(C3)C1)C2 (centres undefined)	?	-	?	?	10µM	-
COc1cccc(CNc2ncnc3sc(C(=O)N4CC5CCC4C5)c(C)c23)c1OC (centres undefined)	.	.	.	-	-	-
COC(=O)N[C@@H](/C=C/c1ccccc1)/C(C(=O)OC)=C(\C)NCc1ccccc1	.	.	-	.	.	.
CC(=O)c1c(C)nc2sc3c(=N)n(N)cnc3c2c1-c1ccc(Cl)cc1	-	?	?	4.5µM	3.5µM	-
O=C(Nc1nc2ccc(F)cc2s1)C1=COCCO1	2.8µM	-	?	-	-	?
Cc1cccc(/C=C/c2onc(C)c2[N+](=O)[O-])n1	-	-109	-	-[7.34 µM]	-[7.34 µM]	14µM
CCN(Cc1ccccc1)C(=O)Cn1ncc2c(=O)oc3ccc(C)cc3c21	-	-	-	-	-	-

Bioassay records: PubChem, National Center for Advancing Translational Sciences (NCATS)
